Nrf2 ARE act: qHTS of Nrf2 Activators | Potency, µM (doses to about 46.1 µM), hits mostly activators | actives 0.31% (n = 410,000) | AREc32 ARE-luciferase reporter (MCF7-derived line), luminescence, 24 h; further: nearly all actives have a fitted effect of over 65% in size
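ARE-driven firefly luciferase activity in AREc32 cells measured after a 24 hr compound exposure at 37 deg C, using Steady-Glo reagent and a 30 min room-temperature hold.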
Mito fusion yeast: qHTS Assay for Small Molecule Inhibitors of Mitochondrial Division or Activators of Mitochondrial Fusion; S. cerevisiae fusion-defective mutant growth rescue, CellTiterGlo 48 h; Potency, µM (top dose mostly 46.1 µM), usual class: activators; actives 0.23% (n = 320,000); AID 485298, 2010; further: nearly all actives have a fitted effect of over 45% in size
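Temperature-sensitive fusion-defective S. cerevisiae (e.g. fzo1-1, mgm1-5) were grown with compound in YPEG medium (3% ethanol, 3% glycerol) for 48 hours at 37C. Growth rescue was measured as viability by CellTiterGlo luminescence after 10 minutes at ambient.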
Nrf2 block: Nrf2 qHTS screen for inhibitors | A549 ARE-Fluc reporter, luciferase luminescence, 18-24 h | actives 2.1% (n = 360,000) | Potency, µM (titrated, usually from 46 µM), usual class: inhibitors; further: nearly all actives have a fitted effect of over 60% in size
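Reporter: ARE-Fluc in A549. Exposure: 18-24 h, 37 °C, 5% CO2, 5% FBS OPTI-MEM. Readouts: fluorescent cytotoxicity (CellTiter-Fluor), then luminescent Nrf2 signal after BugLite.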
miR-21 reporter: qHTS Assay for Modulators of miRNAs and/orActivators of miR-21; HeLa miR-21 FLuc reporter, luciferase, 48 h; 340,000 tested, under 10 active; Potency, µM (doses to about 38.3 µM), most hits filed as activators;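 further: miR-21 action dims this reporter so a rising signal means less miR-21 action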
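HeLa cells endogenously expressing miR-21, stably carrying CMV-driven firefly luciferase with a downstream miR-21 binding site, 2000 cells/well. Titrations up to approximately 40 uM, 48 hours; luciferase luminescence read.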
Glioma ERSR ind: qHTS for Inducers of the Endoplasmic Reticulum Stress Response (ERSR) in Human Glioma: qHTS; U87-MG GRP78 promoter luciferase reporter, 16 h; Potency, µM, usual class: activators; actives 0.02% (n = 420,000); AID 602332, 2012; further: series mostly up to about 76 µM; nearly all actives have a fitted effect of over 35% in size
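Stably transfected U87-MG human glioma cells carrying a GRP78-based luminescent sensor were seeded at 1000 cells/well, pin-dosed with compounds and incubated 16 h. Luciferase reagent was then added, and end-point luminescence was read after 10 min at room temperature.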
A549 tox: Nrf2 qHTS screen for inhibitors: counterscreen for cytotoxicity. A549 ARE-Fluc cells, CellTiter-Fluor viability, 18-24 h. Potency, µM (doses to about 46 µM), usual class: inhibitors. actives 0.16% (n = 390,000)
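A549 ARE-Fluc cells in 5% FBS OPTI-MEM, 5000 cells/well, rested 2 h then exposed to compounds in concentration-response for 18-24 h at 37 °C. Viability by CellTiter-Fluor fluorescence (Ex 405/Em 525) after 30 min; luciferase luminescence (BugLite, 15 min, RT) read afterwards.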
Large screens that a line does not name were inactive. Compounds with a hit are over-represented: about 2.3% of the library has one in this group of screens. The call rests on the fitted dose curve; in most records, active means well fitted curve in the direction sought with a large enough effect; inconclusive means small, poorly fitted or top-dose-only effect, or another doubt; inactive means no such curve, though single readings can be large; an effect the other way counts as inactive or inconclusive.

N/C(=N\OC(=O)N1CCOCC1)c1ccc(Cl)cc1	none
Cc1cccc(N2CCN(C(=O)CCS(=O)(=O)c3ccc4c(c3)NC(=O)CO4)CC2)c1C	Nrf2 block 15µM
CN(C)S(=O)(=O)c1ccc(Cl)c(NC(=O)CSc2nc3c(cc2C#N)C(=O)CCC3)c1	Nrf2 block 15µM
O=C(Cc1ccccc1)Nc1scc(-c2ccccc2)c1C(=O)N1CCOCC1	none
N/C(=N\OC(=O)N1CCOCC1)c1ccc(Br)cc1	Nrf2 block inconclusive, A549 tox 13µM
CCOC(=O)N/N=C\c1ccc([N+](=O)[O-])s1	Nrf2 block 23µM, A549 tox inconclusive
COc1ccc(-n2nnnc2SCC(=O)Nc2nc3c(s2)CCCC3)cc1	Nrf2 block 16µM
Cc1ccn(CCC(=O)NC2CCCc3c2cnn3-c2cccc(C)c2C)n1 (stereo not drawn)	none
Cc1ccc(O)c(NC(=O)c2onc(C)c2Cl)c1	Nrf2 ARE act 8.9µM
C=CC[C@H](CC(=O)N(CCO)Cc1ccccc1)C(=O)N[C@@H](COC(=O)[C@@H](CC=C)Cc1ccc(F)cc1)Cc1c[nH]c2ccccc12	Nrf2 block 18µM, A549 tox inconclusive (no result: Mito fusion yeast, miR-21 reporter)
O=C1COc2ccc(NC(=O)c3ccccc3C(=O)O)cc2N1	none
Cc1cccc(-n2ncc3c2CCCC3NC(=O)CCc2ccncc2)c1C (stereo not drawn)	Nrf2 block 5.8µM
O=C(NCc1ccccc1)c1nc2ccccc2s1	none
O=C(NCc1ccco1)c1nc2ccccc2s1	Nrf2 ARE act 13µM, Nrf2 block inconclusive
Cc1ccc(NC(=O)COc2ccccc2C#N)cc1S(=O)(=O)N1CCCCCC1	none (no result: miR-21 reporter)
O=C(CN1C(=O)c2ccccc2S1(=O)=O)c1ccc(F)cc1	Nrf2 block 13µM, miR-21 reporter inconclusive
COc1cc(/C=C2\CC/C(=C\c3cc(OC)c(OC)c(OC)c3)C2=O)cc(OC)c1OC	none
COc1cc(CNc2ncnc3c2[nH]c2ccc(C)cc23)cc(OC)c1	Nrf2 block 15µM
Cc1ccc(C(=O)N/N=C\c2ccc(Br)o2)o1	none
COc1ccc(CN2CCN(C(=O)c3ccc(F)cc3)CC2)c(OC)c1	none
COc1ccccc1N(CC(=O)N1CCC(C(N)=O)CC1)S(=O)(=O)c1ccccc1	none
O=C1c2ccccc2C(=O)c2[nH]cnc21	none
C=CCC[C@@H](Cc1ccc(F)cc1)C(=O)OC[C@H](Cc1c[nH]c2ccccc12)NC(=O)[C@H](CC=C)CC(=O)NCCO	none (no result: Mito fusion yeast, miR-21 reporter)
O=C1c2cc3ccccc3c(-c3ccccc3)c2C(=O)N1c1ccccn1	none
C=CCSc1nnc(-c2cccc3ccccc23)o1	none (no result: Mito fusion yeast, miR-21 reporter)
Cc1ccc(S(=O)(=O)NCc2ccccn2)c(C)c1C	none
[O-]/C(=C(\C(=S)Nc1ccc(SC(F)F)cc1)[n+]1ccccc1)c1cc(Cl)ccc1Cl	Nrf2 block 21µM, A549 tox inconclusive
Cc1sc(NC(=O)/C=C/C(=O)O)c(C(N)=O)c1-c1ccc(C(C)(C)C)cc1	Nrf2 ARE act 13µM
COc1ccc(C(=O)NCC(=O)OC(C(=O)Nc2cc(C(F)(F)F)ccc2Cl)c2ccccc2)cc1OC (stereo not drawn)	none (no result: Nrf2 ARE act, Mito fusion yeast, miR-21 reporter, Glioma ERSR ind)
CC(C)n1c(SCC(=O)Nc2nc3c(s2)CCCC3)nc2c1c(=O)n(C)c(=O)n2C	Nrf2 block 23µM
CC(C)(C)NC(=O)C(c1ccncc1)N(Cc1cccs1)C(=O)Cn1nnc(-c2ccc(F)cc2)n1 (stereo not drawn)	Nrf2 block 9.2µM
C=CCC[C@@H](Cc1ccc(F)cc1)C(=O)OC[C@@H](Cc1c[nH]c2ccccc12)NC(=O)[C@H](CC=C)CC(=O)N(CCO)Cc1ccccc1	Nrf2 block 23µM, A549 tox inconclusive (no result: Mito fusion yeast, miR-21 reporter)
C=CCC[C@H](Cc1ccc(F)cc1)C(=O)OC[C@@H](Cc1c[nH]c2ccccc12)NC(=O)[C@H](CC=C)CC(=O)N(CCO)Cc1ccccc1	Nrf2 block 21µM, A549 tox inconclusive (no result: Mito fusion yeast, miR-21 reporter)
CCC(=O)N1CCN(c2cc(N3CCCC3)c(F)cc2[N+](=O)[O-])CC1	none (no result: Mito fusion yeast, miR-21 reporter)
CC(=O)N1CCN(c2cc(N3CCc4ccccc4C3)c(F)cc2[N+](=O)[O-])CC1	Nrf2 block 23µM, A549 tox inconclusive

Source: PubChem BioAssay
